A selection: hits, their analogues and other compounds. The true share with any hit is near 4.3%.
FGF22 binding – FGF22 (human) thermal shift binding; Q9HCT0; recombinant FGF22 thermal shift, SYPRO orange fluorescence; percent of sucrose octasulfate shift, DMSO zero; activity (Tm shift, normalised), % at 9.99 µM; 340,000 tested, 1.5% active;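 active = mean Tm shift, scaled 0 neutral to 100 positive control, at about 1.3% or above, every replicate too, limit read from the data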
Target sequence (Q9HCT0 whole entry, looked up): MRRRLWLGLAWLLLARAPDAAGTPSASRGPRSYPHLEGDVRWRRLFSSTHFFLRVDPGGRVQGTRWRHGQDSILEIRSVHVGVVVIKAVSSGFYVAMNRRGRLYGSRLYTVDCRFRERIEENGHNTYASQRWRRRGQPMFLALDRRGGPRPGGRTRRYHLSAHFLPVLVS
Wnt act – activates Wnt/beta-catenin signaling in a reporter cell assay; activator, plate reader; activation, % at 9.35 µM; 300,000 tested, 1.2% active; in the data active = activation above about 30%, passing the limit was not always enough;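 note: 0% = neutral control wells and 100% = positive control wells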
esBAF inh – inhibitors of esBAF chromatin remodeling in mouse ES cells | Bmi1-luciferase knock-in reporter, 24 h; 100% = twice the neutral-well signal | reporter increase, % at 12.5 µM | AID 602393 | 350,000 tested, 2% active; in the data active = activation above about 40%;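 note: 0% = median of the plate's neutral control wells and 100% = double that signal; a rise in the Bmi1 reporter signal indicates esBAF inhibition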
MITF TRPM1 HTS – MITF TRPM1 promoter activation in melanoma cells. SK-MEL-5 TRPM1-promoter luciferase, 24 h; % of positive control, neutral wells = 0. activation, % at 12.5 µM. 300,000 tested, 0.75% active. AID 588334;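 active = mean activation of at least 80% with every replicate also reaching 80%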;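 note: 0% = neutral control wells and 100% = parthenolide positive control wells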
SMARCA2 act – activators of SMARCA2 function; activation, % at 9.1 µM; 370,000 tested, 1% active; MG213 cells, MMTV-luciferase reporter, dexamethasone, overnight; AID 652017; in the data active = activation above about 7.8%;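 note: 0% = vehicle wells and 100% = reference activator wells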
MLL AF4-AF9 inh – inhibitors of human MLL-AF4/AF9 interaction; P42568; AlphaScreen, biotin-AF4 peptide binding to FLAG-AF9; inhibition, % at 10 µM; 350,000 tested, 0.47% active; AID 651704;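 active = every replicate reaching a set inhibition limit, whatever the replicate mean, cut at about 25% in these data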;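 note: 0% = plate neutral control median and 100% = total signal loss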
* = called active by the depositor; ? = inconclusive; · = no result shown.

SMILES | FGF22 binding | Wnt act | esBAF inh | MITF TRPM1 HTS | SMARCA2 act | MLL AF4-AF9 inh
CSc1ncccc1C(=O)OCC(=O)Nc1cccc(S(=O)(=O)N2CCOCC2)c1 | 43* | -5 | · | 0 | 2 | 0
COc1ccc(S(=O)(=O)N2CC[C@@H]3[C@H](CO)Nc4ccc(-c5ccccc5F)cc4[C@@H]32)cc1 | 0 | · | -1 | · | · | ·
COc1ccc(-c2nc3cnccn3c2Nc2ccc3c(c2)OCO3)cc1 | 0 | 5 | 0 | 3 | 1 | 28*
CNC(=S)N/N=C/c1c(C)nn(-c2ccccc2)c1Cl | · | · | · | 53 | -2 | ·
CCO[C@@H]1OC(C(=O)O)=C[C@H](C2CCCCC2)[C@H]1CCCO | 0 | -1 | 3 | -2 | 1 | -5
CC(C)(C)n1cnc2cc(NC(=O)c3ccc(Cl)cc3)ccc21 | 0 | 43* | 7 | · | 3 | -1
O=C(NC(=S)Nc1cccnc1)c1cccs1 | 0 | 10 | 10 | 19 | -1 | 0
O=C(NCC1CCCO1)c1cccc(NS(=O)(=O)c2ccccc2)c1 (stereo unspecified) | · | 0 | 5 | -1 | 0 | -2
COc1ccc2c3c(n(C)c2c1)[C@@H](CO)N(CC1CCCCC1)CC31CN(C(C)=O)C1 | 0 | · | · | · | · | -2
COc1ccc(OC)c(NC(=O)NCCc2cccc(Cl)c2)c1 | 1 | 60* | · | -4 | -1 | -2
O=C(CCS(=O)(=O)c1ccc(Cl)cc1)NCCN1C(=O)S/C(=C\c2ccccc2F)C1=O | 0 | 0 | · | 11 | -1 | 1
O=C(Nc1ccc2c3c(cccc13)CC2)c1ccc(Br)o1 | · | · | 79* | 74 | 3 | ·
Cc1noc(C)c1C(=O)OCC(=O)Nc1cccc(S(N)(=O)=O)c1 | 43* | -7 | · | 13 | 0 | 0
CCCC(=O)N1CC2(C1)CN(C(=O)CC1CC1)[C@H](CO)c1c2c2ccc(OC)cc2n1C | 0 | · | · | · | · | -2
O=C(CN(c1ccc(F)cc1)S(=O)(=O)c1ccccc1)Nc1ccccc1C(=O)O | 43* | -1 | -4 | -2 | -3 | -8
CS(=O)(=O)N1CCCCN2[C@H](CO)[C@@H](c3ccc(C4=CCCC4)cc3)[C@H]2C1 | 0 | · | · | · | · | 28*
CCCCNC(=O)c1cc(-c2ccc(OC)cc2)on1 | · | · | 24 | 81* | 0 | ·
C[C@H](CO)N1C[C@H](C)[C@@H](CN(C)C(=O)Nc2ccc(F)cc2)OCCCC[C@H](C)Oc2ccc(NC(=O)Nc3ccc(C(F)(F)F)cc3)cc2C1=O | 1.2* | · | -5 | · | · | -15
N#C/C(=C\c1ccccc1)C(=O)Nc1ccccn1 | 0 | 0 | -5 | 10 | 1 | 4
O=C(NCc1ccco1)c1sc2ccccc2c1Cl | · | · | 49* | 48 | 5 | ·
Clc1ccc2nc(-c3ccccc3)c(CN3CCOCC3)n2c1 | · | · | · | 6 | 0 | ·
COc1cc(C)ccc1OCc1cc(C(=O)N2CCCCCCC2)no1 | 0 | 20 | 55* | 63 | 2 | 0
O=C(CSc1ccccc1)Nc1ccc(-c2nc3ccccc3[nH]2)cc1 | · | 15 | · | 52 | 2 | ·
C#CCCCN([C@@H](CC(C)C)C(=O)OC)S(=O)(=O)c1ccccc1Br | · | · | · | · | -4 | ·
O=S(=O)(Nc1cc(S(=O)(=O)N2CCOCC2)ccc1N1CCOCC1)c1ccc2c(c1)OCCO2 | 44* | 3 | · | 6 | 2 | 0
SMILES | FGF22 binding | Wnt act | esBAF inh | MITF TRPM1 HTS | SMARCA2 act | MLL AF4-AF9 inh
Cc1ccc(NC(=O)c2ccc(F)cc2F)cc1 | 0 | 46* | -51 | 60 | 6 | ·
COCCNC(=O)C[C@@H]1C=C[C@@H](NC(=O)NC2CCCC2)[C@H](CO)O1 | 0 | · | 2 | · | · | 1
Cc1cccc(NC(=O)CN(C)S(=O)(=O)c2ccc(Cl)cc2)n1 | · | · | · | 6 | 1 | ·
O=C(Nc1ccccc1)[C@@H]1[C@@H](CO)[C@@H]2Cn3c(cccc3=O)[C@H]1N2C(=O)c1ccc(F)cc1 | 0 | · | 0 | · | · | 2
COc1ccccc1CN1C[C@@H]2C[C@@H](c3ccccc3OC)N3CCC[C@@]23C1=O | 0 | 8 | · | -10 | -2 | 7
CO[C@@H]1CN(C)C(=O)c2ccc(NC(=O)Nc3cc(F)ccc3F)cc2OC[C@@H](C)NC[C@H]1C | 0 | · | -2 | · | · | 2
O=C(CCc1nnc(-c2ccccc2)o1)NC1CCCCC1 | 0 | 8 | 48* | ? | -2 | ?
COc1ccc(C2=NN(C(=O)CCC(=O)O)C(c3ccc(OC)cc3)C2)cc1 (stereo unspecified) | 0 | -1 | -1 | -10 | 2 | -3

Source: PubChem BioAssay (several laboratories)
